Source: PubChem (several laboratories)
Only some compounds are listed: those with a hit (about 1.3% of all), similar ones and a draw of the others.
C-LANA FP: blocks KSHV LANA C-terminal domain binding to DNA; MBP-C-LANA/FAM-LBS DNA binding, fluorescence polarization; inhibition, % at 9 µM; 0.078% of 340,000 active; AID 504423;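 active means highest replicate inhibition at or above 60% at 9 µM, even if other replicates fall short; inactive means all replicates below 60% inhibition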
Bcl-xL primary: blocks human Bcl-xL binding to Bim BH3 peptide. 0.7% of 320,000 active. inhibition, % at 10.9 µM. GST-Bcl-xL / FITC-Bim BH3 peptide fluorescence polarization. AID 2129;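 active means inhibition above the mean of all tested compounds plus 3 SD, cutoff set per campaign, cut at about 30% in these data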;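 further: inhibitors lower millipolarization by displacing the labeled peptide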
eLon inh: E. coli protease La inhibition | AID 602123 | P0A9M0 | purified E. coli Lon protease, fluorescence polarization | inhibition, % at 7.94 µM | 0.42% of 360,000 active; in the data active means inhibition above about 13%, passing the limit was not always enough
GLD-1 RNA inh: GLD-1-TGE RNA interaction inhibition (C. elegans). 0.44% of 320,000 active. inhibition, % at 5.96 µM. purified GLD-1 + fluorescein TGE RNA, fluorescence polarization. AID 2280. Q17339;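 active means percent inhibition above a per-plate cutoff, the plate mean of test compounds plus 3 SD, cut at about 30% in these data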
Keap1 Nrf2 FP: disrupts human Keap1 binding to Nrf2 peptide; Q14145; Keap1 Kelch-Nrf2 peptide fluorescence polarization, 1536-well; inhibition, % at 9.4 µM; 0.15% of 340,000 active; AID 504523; in the data active means inhibition above about 12%;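 further: human Keap1 Kelch domain with fluorescein labeled Nrf2 9mer peptide probe; higher means more block of Keap1 binding to Nrf2 peptide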
MCL1 BIM primary: inhibitors of human MCL1 binding to BIM-BH3 peptide; Q07820; GST-MCL1 / FITC-Bim-BH3 fluorescence polarization; inhibition, % at 10.9 µM; 0.68% of 320,000 active;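 active means inhibition above the mean inhibition of all tested compounds plus 3 SD, set per campaign, cut at about 40% in these data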;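 further: higher means more loss of mP so more displacement of Bim peptide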
Bcl-xL conf: Bcl-xL (human) inhibition, MCL1 counter-screen confirmation; GST-Bcl-xL / FITC-Bim BH3 peptide FP binding; shares compounds with MCL1 BIM primary; AID 2166; inhibition, % at 10.9 µM; 54% of 1,700 active;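 active means inhibition above a cutoff equal to the mean inhibition of all tested compounds plus 3 SD, cut at about 30% in these data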
MCL1 BIM confirm: MCL1-BIM-BH3 interaction inhibition, confirmation | inhibition, % at 10.9 µM | AID 2168 | shares compounds with MCL1 BIM primary | GST-MCL1 / FITC-Bim-BH3 fluorescence polarization | 61% of 1,700 active;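 active means inhibition above the average of all tested compounds plus 3 SD, cut at about 40% in these data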
GLD-1 TGE cf: GLD-1 TGE RNA interaction inhibition, confirmation; shares compounds with GLD-1 RNA inh; GLD-1/FL-TGE RNA fluorescence polarization, biochemical; inhibition, % at 5.96 µM; 10% of 550 active;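 active means average inhibition across triplicates above the hit cutoff set in the primary screen, cut at about 32% in these data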
DNA intercal 2: counter-screen for C-LANA inhibitors: DNA intercalators; AC50, µM (doses to about 35 µM); Acridine orange-DNA displacement, fluorescence polarization; shares compounds with C-LANA FP; 20 tested, under 10 active;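 active means signal drop with an AC50 no more than ten times the top valid dose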
Keap1 Kelch bind: Keap1 (human) Kelch domain binding; Keap1 Kelch thermal shift, delta Tm; stronger effect = higher value; max delta Tm, degrees C; 8% of 400 active; shares compounds with Keap1 Nrf2 FP; in the data active means max delta Tm above about 0.48 degrees C
Sypro dye melt: shifts Sypro Orange melt without protein, a false positive; 140 tested, under 10 active; delta Tm, degrees C (concentration not given with the values); Sypro Orange dye-only thermal melt, no protein, delta Tm; top dose 26 µM; shares compounds with Keap1 Nrf2 FP;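 active means at highest dose tested, delta Tm positive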
A number is an active result; i = inactive; nt = not tested or not shown; + = active, no number.

SMILES	C-LANA FP	Bcl-xL primary	eLon inh	GLD-1 RNA inh	Keap1 Nrf2 FP	MCL1 BIM primary	Bcl-xL conf	MCL1 BIM confirm	GLD-1 TGE cf	others
O=C(NC1CCCCNC1=O)c1ccco1 (stereo unspecified)	i	i	i	i	i	i	nt	nt	nt
Cc1ccc(S(=O)(=O)N2[C@@H](c3ccc(F)cc3)C(C(=O)O)=CC[C@H]2c2ccc3c(c2)OCO3)cc1	i	i	i	i	i	i	nt	nt	nt
CC(C)(C)c1ccc(OCCC(=O)NCC(c2cccs2)N2CCOCC2)cc1 (stereo unspecified)	i	i	i	i	i	i	nt	nt	nt
CCOCCCNC(=O)c1cn(C)c2ccc(S(=O)(=O)N3CCCC3)cc2c1=O	i	i	i	i	i	i	nt	nt	nt
Cn1nc(-c2ccccc2)c2nc3ccccc3nc21	i	56	i	i	54	55	102	111	nt	Keap1 Kelch bind=i;Sypro dye melt=i
O=c1[nH]c2cc3c(cc2cc1CN(Cc1nnnn1CC1CCCO1)C1CCCCC1)OCO3 (stereo unspecified)	i	77	i	43	i	85	45	68	i
COc1ccc(-c2cc(C(F)(F)F)c3c(N)c(C(=O)NCCSC)sc3n2)cc1	i	80	i	58	29	78	81	85	nt	DNA intercal 2=i;Keap1 Kelch bind=i;Sypro dye melt=i
COc1cccc(CCNC(=O)CCCC(=O)c2ccccc2)c1	i	i	i	i	i	i	nt	nt	nt
O=C(O)CCNc1cc(N2CCN(C(=O)c3ccco3)CC2)c2noc3c2c1C(=O)c1ccccc1-3	i	78	i	37	i	93	59	i	i
COc1ccc(N2CCCC2)c(NC(=O)c2ccc(Br)o2)c1	i	48	i	38	i	56	i	i	41
COc1ccc(C)cc1NS(=O)(=O)c1ccc2c(c1)oc(=O)n2C	i	i	i	i	i	i	nt	nt	nt
Nc1[nH]c(C(=O)c2ccccc2)c(-c2ccc(Cl)cc2)c1C(=O)NCc1ccco1	nt	nt	i	nt	nt	nt	nt	nt	nt
Cc1ccc(CN2CCN(C(=O)CCC(=O)Nc3nnc(C(C)C)s3)CC2)c(C)c1	i	i	i	i	i	i	nt	nt	nt
Cc1nn(-c2ccccc2)c(N2CCCC2)c1/C=N/O	i	i	i	i	i	i	nt	nt	nt
Cc1cc2cc(CNC(=O)c3ccc(Br)o3)ccc2[nH]1	i	55	i	41	i	69	57	75	i
COCCCN1C(=O)CC(C(=O)OC)=C1C	i	i	i	i	i	i	nt	nt	nt
COc1ccccc1/C=C1\SC(=S)N(CCC(=O)Nc2ccc(C(=O)O)c(O)c2)C1=O	i	i	i	i	i	i	nt	nt	nt
COC(=O)c1c(NC(=O)CSc2ncn[nH]2)sc(C)c1C	i	56	i	32	i	71	i	i	i
CC1(C)CC(=O)C2=C(C1)Nc1ccccc1NC2c1ccc(F)c(F)c1 (stereo unspecified)	i	i	i	i	i	i	nt	nt	nt
CCN(C(=O)c1cnc(NC(C)C)cc1C(F)(F)F)c1ccc(Cl)cc1Cl	i	i	i	i	i	i	nt	nt	nt
CCOc1ccc(NC(=S)NC(=O)c2cccnc2)c([N+](=O)[O-])c1	i	i	i	i	i	i	nt	nt	nt
Cc1cccc(C)c1NC(=O)CN(C)C(=O)CC1Sc2ccccc2NC1=O (stereo unspecified)	i	i	i	i	i	i	nt	nt	nt
O=C1CCCC2=C1Sc1ccc(Cl)cc1N2	i	69	i	50	i	77	64	74	i
CC(OC(=O)/C(C#N)=C/c1ccc(N(C)C)cc1)C(=O)NCc1ccco1 (stereo unspecified)	i	111	i	77	i	129	99	142	56
CCCC(=O)NCc1ccc2c(c1)cc(C)n2C	i	48	i	54	i	52	i	i	i
SMILES	C-LANA FP	Bcl-xL primary	eLon inh	GLD-1 RNA inh	Keap1 Nrf2 FP	MCL1 BIM primary	Bcl-xL conf	MCL1 BIM confirm	GLD-1 TGE cf	others
O=C1C=C(O)c2cccc3cccc1c23	i	71	i	36	i	86	67	86	57
Cc1cc2cc(CNC(=O)CCC(=O)O)ccc2n1C	i	i	i	i	i	i	nt	nt	nt
C[C@H]1CN([C@@H](C)CO)C(=O)CCCn2nncc2CO[C@@H]1CN(C)C(=O)Cc1ccccc1	nt	nt	i	nt	nt	nt	nt	nt	nt
O=C(c1ccco1)N1CCN(C2CN(Cc3ccc(F)cc3)S(=O)(=O)C2)CC1 (stereo unspecified)	nt	nt	i	nt	nt	nt	nt	nt	nt
CC(=O)N1CCC2(CC1)C(C#N)=C(N)OC1=C2C(=O)CC(C)(C)C1	i	i	i	i	i	i	nt	nt	nt
Cc1ccc(C(=O)N/C(=C\c2ccc(-c3ccccc3[N+](=O)[O-])o2)C(=O)NCCCN(C)C)cc1	i	76	i	51	14	80	i	i	nt	Keap1 Kelch bind=i
O=C(Cc1ccc(S(=O)(=O)N2CCOCC2)s1)Nc1nc2c(s1)CCCC2	i	80	i	66	18	102	32	52	nt	Keap1 Kelch bind=i
Cc1cc2cc(CNC(=O)c3ccc4c(c3)OCO4)ccc2[nH]1	i	37	i	33	i	53	i	i	i
Cc1oc2c(cc(NS(=O)(=O)c3ccc(C(C)C)cc3)c3ccccc32)c1C(=O)O	i	69	i	32	20	75	110	138	nt	Keap1 Kelch bind=0.52
Nc1c(O)ccc2c1C(=O)c1ccccc1C2=O	nt	105	nt	72	nt	105	111	127	53
Cc1ccc(-c2cc(-c3ccco3)c(C#N)c(=O)[nH]2)cc1	i	79	i	50	i	96	i	53	i
N#Cc1c(SCC(=O)Nc2nncs2)sc2c(O)cc(=O)[nH]c12	i	34	i	i	21	70	i	53	nt	Keap1 Kelch bind=i;Sypro dye melt=i
Cc1ccc(CNC(=O)Nc2ccc(Cl)cc2)cc1	i	i	i	i	i	i	nt	nt	nt
CC1(C(=O)NC2CCCC2)CCC(=O)N1Cc1ccccc1Cl (stereo unspecified)	i	i	i	i	i	i	nt	nt	nt
Cc1cc(C)cc(Cn2c3ccc(NC(=O)NCCc4cccs4)cc3c(=O)n2C)c1	nt	nt	i	nt	nt	nt	nt	nt	nt
O=C1CCCC(O)=C1N=Nc1ccc(C(=O)O)cc1	71	i	i	i	i	41	i	i	nt	DNA intercal 2=i
CC(=O)Oc1ccc(N2C(=O)c3cccc4c([N+](=O)[O-])ccc(c34)C2=O)cc1	i	i	i	i	i	i	nt	nt	nt
